GPR151 ag – human GPR151 activation; Q8TDV0; 1% of 650,000 active; PathHunter beta-arrestin GPR151 cells, luminescence; activation, % at 11.2 µM; in the data active means activation above about 4.9%
Target sequence (Q8TDV0 whole entry, looked up): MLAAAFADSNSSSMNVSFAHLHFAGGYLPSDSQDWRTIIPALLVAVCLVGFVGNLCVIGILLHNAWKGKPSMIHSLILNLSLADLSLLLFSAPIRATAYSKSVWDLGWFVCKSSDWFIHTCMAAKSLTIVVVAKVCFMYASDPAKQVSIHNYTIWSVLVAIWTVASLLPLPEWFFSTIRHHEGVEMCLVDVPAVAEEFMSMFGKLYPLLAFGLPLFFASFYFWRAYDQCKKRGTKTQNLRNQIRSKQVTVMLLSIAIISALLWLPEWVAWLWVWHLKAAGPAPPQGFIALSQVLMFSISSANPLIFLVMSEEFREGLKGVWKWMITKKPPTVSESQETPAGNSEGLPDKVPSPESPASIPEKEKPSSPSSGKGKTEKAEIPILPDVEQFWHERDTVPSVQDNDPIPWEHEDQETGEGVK
TEAD-YAP block – TEAD-YAP interaction inhibition | HEK-TIYL cells, TEAD-Gal4/YAP UAS-luciferase luminescence | inhibition, % at 9.12 µM | 1.4% of 640,000 active; in the data active means inhibition above about 32%
MITF inh – human MITF inhibition, primary screen; O75030; AlphaScreen MITF homodimerization, bead proximity signal; inhibition, % at 2.6 µM; 0.91% of 650,000 active; AID 1259374; in the data active means inhibition above about 50%
FBW7 act – activators of human E3 ligase FBW7; normalized activity (activation), % at 26.1 µM; 0.13% of 650,000 active; AlphaScreen FBW7–phospho-cyclin E peptide binding, activator screen; Q969H0; in the data active means normalized activity above about 1.9%;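 further: purified mutant Fbw7 with reduced substrate affinity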
GPR151 conf act – confirmation of human GPR151 activators. shares compounds with GPR151 ag. GPR151 PathHunter beta-arrestin cells, luminescence, 90 min; % of EA-reagent control over plate median. activation, % at 11.2 µM. 6,700 tested, under 10 active. AID 1508609;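 active means mean percent activation across replicates above the confirmation screen cutoff of 4.91%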
GPR119 ag – activates human GPR119 in a GPR151 counter-screen; shares compounds with GPR151 ag; GPR119 PathHunter beta-arrestin cells, luminescence, 90 min; 0 = compound-well median, 100 = enzyme-acceptor control; activation, % at 11.2 µM; 0.3% of 6,700 active; AID 1508611;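 active means mean percent activation in the counterscreen above 29.09%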;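 further: counterscreen on off-target GPR119 to flag nonselective hits from the GPR151 activator screen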
Numbers stand for hits; ! = not confirmed by another sample. Compounds with a hit are over-represented: about 3.4% of the library has one in this group of screens.

`CC1CCCC(NS(=O)(=O)c2ccc(F)c(C(=O)Nc3cc(Cl)ccc3Cl)c2)C1C` (stereo unspecified) gave GPR151 ag 7.3, TEAD-YAP block inactive, MITF inh inactive, FBW7 act inactive, GPR151 conf act inactive and GPR119 ag inactive.
For Cc1nc2ccccn2c1C(=O)NCCCN1CCOCC1 the results were GPR151 ag 4.9, TEAD-YAP block inactive, MITF inh inactive, FBW7 act inactive, GPR151 conf act inactive and GPR119 ag inactive.
For COc1ccc(CCNc2cc(C)nc(Nc3ccc(-n4ccnc4)cc3)n2)cc1 the results were GPR151 ag 5.3, TEAD-YAP block 76.9, MITF inh inactive, FBW7 act inactive, GPR151 conf act inactive and GPR119 ag 53.8.
CC(=O)N1CCc2ccc(S(=O)(=O)N3CCCc4ccccc43)cc21 was read as GPR151 ag 6.7, TEAD-YAP block 54, MITF inh inactive, FBW7 act inactive, GPR151 conf act inactive and GPR119 ag inactive.
`COc1cc(/C=N/O)cc(OC)c1OC` gave GPR151 ag inactive, TEAD-YAP block inactive, MITF inh inactive and FBW7 act inactive.
Screening CCOC(=O)C1=C(C)N=c2s/c(=C\c3ccc(C)cc3)c(=O)n2C1c1ccccc1OC (stereo unspecified) returned GPR151 ag 8.6, TEAD-YAP block inactive, MITF inh inactive, FBW7 act inactive, GPR151 conf act inactive and GPR119 ag inactive.
Screening COCCCn1c(=O)[nH]c2nc(-c3ccc(OCCCN(C)C)nc3)cnc21 returned GPR151 ag inactive, TEAD-YAP block inactive, MITF inh inactive and FBW7 act inactive.
Screening CCN1CCC(N(Cc2ccco2)C(=O)NC2CCCC2)CC1 returned GPR151 ag 5.0, TEAD-YAP block inactive, MITF inh inactive, FBW7 act inactive, GPR151 conf act inactive and GPR119 ag inactive.
Screening COc1cccc(N2CCN(Cc3ccco3)CC2)c1 returned GPR151 ag inactive, TEAD-YAP block inactive, MITF inh inactive and FBW7 act inactive.
COc1ccc(Cl)cc1NC(=O)Cn1nc2n(C)c3ccccc3n2c(=O)c1=O was read as GPR151 ag inactive, TEAD-YAP block inactive, MITF inh inactive and FBW7 act inactive.
Screening C1CN(c2nc3nonc3nc2N2CCSCC2)CCO1 returned GPR151 ag 8.9, TEAD-YAP block inactive, MITF inh inactive, FBW7 act inactive, GPR151 conf act inactive and GPR119 ag inactive.
`CCOC(=O)C(=CN1CCOc2ccc(Cl)cc21)C(=O)OCC` gave GPR151 ag inactive, TEAD-YAP block inactive, MITF inh inactive and FBW7 act inactive.
COCCNC(=O)CN1C(=O)COc2ccc(Cl)cc21 was read as GPR151 ag 7.8, TEAD-YAP block inactive, MITF inh inactive, FBW7 act inactive, GPR151 conf act inactive and GPR119 ag inactive.
For CCOc1ccc(CN2CCNC(=O)C2CC(=O)NCC2(c3ccccc3)CCCC2)cc1 (stereo unspecified) the results were GPR151 ag 8.0, TEAD-YAP block inactive, MITF inh inactive, FBW7 act inactive, GPR151 conf act inactive and GPR119 ag inactive.
COc1ccc2o/c(=N\NC(=O)c3ccccc3Nc3ccccc3)c(C(N)=O)cc2c1 was read as GPR151 ag 22, TEAD-YAP block inactive, MITF inh inactive, FBW7 act inactive, GPR151 conf act inactive and GPR119 ag inactive.
`COc1nc(Nc2cccc(C)c2)nc(N2CCCCC2)n1` gave GPR151 ag inactive, TEAD-YAP block inactive, MITF inh inactive and FBW7 act inactive.
Screening O=C(CSc1nnc(-c2ccc3c(c2)OCO3)o1)NC(=O)NCc1ccccc1 returned GPR151 ag inactive, TEAD-YAP block inactive, MITF inh inactive and FBW7 act inactive.
For O=c1nc(SCc2c(F)cccc2Cl)c2c(n1CCCO)CCCC2 the results were GPR151 ag 5.1, TEAD-YAP block inactive, MITF inh inactive, FBW7 act inactive, GPR151 conf act inactive and GPR119 ag inactive.
`Cc1cccc(NC(=O)c2sc3nc(C)nc(N4CCOCC4)c3c2C)c1` gave GPR151 ag inactive, TEAD-YAP block inactive, MITF inh inactive and FBW7 act inactive.
For C#C[C@]1(O)CC[C@H]2[C@@H]3CCC4=Cc5oncc5CC4(C)[C@H]3CCC21C (stereo partly specified) the results were GPR151 ag 5.5!, TEAD-YAP block inactive, MITF inh inactive, FBW7 act inactive, GPR151 conf act inactive and GPR119 ag inactive.
For COc1cc(NC(=O)c2cccc(-n3cc(Nc4cnnn4-c4ccccc4)cn3)c2)ccc1N1CCOCC1 the results were GPR151 ag inactive, TEAD-YAP block inactive, MITF inh inactive and FBW7 act inactive.
For Cc1cccc(C2=N/C(=C\c3ccc(I)o3)C(=O)O2)c1 the results were GPR151 ag 5.3, TEAD-YAP block inactive, MITF inh inactive, FBW7 act inactive, GPR151 conf act inactive and GPR119 ag inactive.
Screening c1ccc(OCCNc2nc(Nc3ccc(N4CCOCC4)cc3)nc3c2ncn3-c2ccsc2)cc1 returned GPR151 ag inactive, TEAD-YAP block inactive, MITF inh inactive and FBW7 act inactive.
For Cc1cc2c(cc1S(=O)(=O)Nc1ccccc1Br)OCCN2C the results were GPR151 ag 9.7, TEAD-YAP block inactive, MITF inh inactive, FBW7 act inactive, GPR151 conf act inactive and GPR119 ag inactive.
Screening CCOc1cc(NC(=O)COc2ccccc2)c(OCC)cc1NC(=O)CC returned GPR151 ag inactive, TEAD-YAP block inactive, MITF inh inactive and FBW7 act inactive.
For Cc1ccc(OCC(=O)Nc2ccc3oc(=O)ccc3c2)c(C)c1 the results were GPR151 ag 5.5, TEAD-YAP block inactive, MITF inh inactive, FBW7 act inactive, GPR151 conf act inactive and GPR119 ag inactive.
Screening Cc1noc(C)c1-c1nc(NCCOc2ccccc2)c2ncn(C3CCCCC3)c2n1 returned GPR151 ag inactive, TEAD-YAP block inactive, MITF inh inactive and FBW7 act inactive.
`Cc1cccc(C(=O)Nc2ccc(O)c(-c3nc4cc(C)ccc4o3)c2)c1` gave GPR151 ag inactive, TEAD-YAP block inactive, MITF inh inactive and FBW7 act inactive.
For O=C1C(=O)N(CCN2CCOCC2)C(c2ccco2)/C1=C(/O)c1ccc(F)cc1 (stereo unspecified) the results were GPR151 ag 6.7, TEAD-YAP block inactive, MITF inh inactive, FBW7 act inactive, GPR151 conf act inactive and GPR119 ag inactive.
For Cc1ccc(N(CC(=O)Nc2ccccc2F)S(C)(=O)=O)cc1Cl the results were GPR151 ag 14.9, TEAD-YAP block inactive, MITF inh inactive, FBW7 act inactive, GPR151 conf act inactive and GPR119 ag inactive.
`CNC(=O)NC1CC(=O)N(c2ccc(OC)cc2)C1` (stereo unspecified) gave GPR151 ag inactive, TEAD-YAP block inactive, MITF inh inactive and FBW7 act inactive.
NC(=O)c1cccc(-c2cnn3c(N4CCCCC4CCO)ccnc23)c1 (stereo unspecified) was read as GPR151 ag inactive, TEAD-YAP block inactive, MITF inh inactive and FBW7 act inactive.

Bioassay records: PubChem, The Scripps Research Institute Molecular Screening Center
